From PubChem BioAssay (NCI)
Compounds without any hit were thinned out: in the full panel of roughly 83,000, 20% have a hit.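 Compound tested at a single concentration for 48 hours in 96-well plates; a percent growth value below 10 was scored as active.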 Values without a mark were called inactive. Activity calls are given as the source filed them.

Legend:
Assay in all cases: NCI-60 one-dose screen, 48 h (100 = growth as untreated, 0 = no growth, -100 = all killed)
Conditions in all cases: 10 µM unless noted
[1] = system: NCI-H23 lung
[2] = system: NCI-H226 lung
[3] = system: NCI-H322M lung
[4] = system: HOP-62 NSCLC
[5] = system: NCI-H460 lung
[6] = system: HOP-92 NSCLC
[7] = system: NCI-H522 lung
[8] = system: A549/ATCC NSCLC
[9] = system: 786-0 renal
[10] = system: COLO 205 colon
[11] = system: DU-145 prostate
[12] = system: K-562 leukemia
[13] = system: MALME-3M melanoma
[14] = system: MDA-MB-231 breast
[15] = system: RXF 393 renal
[16] = system: SF-268 CNS
[17] = system: SF-295 CNS
[18] = system: SF-539 CNS
[19] = system: UACC-257 melanoma
[20] = system: M14 melanoma

Compound	growth [1]	growth [2]	growth [3]	growth [4]	growth [5]	growth [6]	growth [7]	growth [8]	growth [9]	growth [10]	growth [11]	growth [12]	growth [13]	growth [14]	growth [15]	growth [16]	growth [17]	growth [18]	growth [19]	growth [20]
C=CCN1C(=O)/C(=C/C(=O)OC)S/C1=N\NC(=O)c1cc2ccc1/C=C\c1ccc(cc1)/C=C\2	88.2%	87.5%	97.1%	107%	102%	81.4%	60.7%	94.8%	91.2%	110%	106%	51.9%	92.4%	97.7%	94.8%	103%	93.6%	99.7%	91.1%	78.9%
COc1ccc2[nH]c(O)c(/C=c3/cc4c(c(-c5ccc(F)cc5)n3)=Nc3ccccc3-4)c2c1	67.9%	76.3%	94%	95.5%	41.5%	66.7%	68.5%	75.8%	97.6%	96.6%	76.6%	23.5%	114%	32.2%	81.5%	79.3%	86.9%	89.5%	113%	92.3%
C#CCNC(=O)[C@]1(C)CC[C@]2(C)CC[C@@H]3C(=CC[C@H]4[C@@]3(C)CC[C@H]3C(C)(C)C(=O)CC[C@]43C)[C@@H]2C1	91%	98.7%	90.9%	101%	97.6%	99.9%	79.8%	91.6%	89.8%	101%	98.8%	63.7%	114%	98%	116%	95.7%	107%	102%	98.7%	95.8%
Nc1c(C(=O)Nc2cccc3cnccc23)sc2nc3c(cc12)CN(Cc1ccccc1)CC3	99.9%	92.5%	96.9%	98.7%	109%	96.4%	97.2%	107%	109%	112%	109%	96.5%	101%	89.1%	103%	103%	106%	107%	124%	102%
O=C1c2ccc3c4c(ccc(c24)C(=O)N1CCCNCc1ccccc1F)C(=O)N(CCCNCc1ccccc1F)C3=O	-53% (active)	-51.9% (active)	-83.5% (active)	-29.7% (active)	-55.2% (active)	-14.2% (active)	-92.5% (active)	-91.2% (active)	-40.1% (active)	-46% (active)	-91.9% (active)	-28.2% (active)	-72.2% (active)	-7.55% (active)	-87.9% (active)	-65.1% (active)	-67.7% (active)	-65.5% (active)	-98.6% (active)	-60.8% (active)
O=C1Nc2cc(-c3ccc(NC(=O)c4ccccc4)cc3)ccc2/C1=C/c1ccc[nH]1	66.7%	90.6%	94.1%	104%	83.4%	115%	92.2%	103%	107%	118%	98.9%	95.1%	102%	90%	111%	101%	106%	98%	110%	105%
COc1ccc2nc(-c3ccc(-c4noc(-c5cc(OC)c(OC)c(OC)c5)n4)cc3)[nH]c2c1	63.8%	86%	101%	76.8%	56.3%	76.2%	74.9%	45.8%	77.8%	78.4%	57.4%	14.7%	-33% (active)	41.4%	58.2%	50.5%	83.3%	-24.4% (active)	102%	63%
CCN1C(=O)/C(=C/C(=O)OC)S/C1=N\NC(=O)c1cc2ccc1/C=C\c1ccc(cc1)/C=C\2	99.6%	92.7%	92.3%	101%	104%	81.6%	59.7%	96.6%	90.6%	108%	108%	54.2%	91.9%	96.1%	101%	97.8%	96.9%	90.2%	92.7%	87.1%
O=[N+]([O-])CC(c1ccccc1)c1c[nH]c2ccccc12 (stereo not given)	68.5%	63.6%	97.6%	56%	52.6%	75.7%	5.68% (active)	42.4%	70%	54.1%	84.1%	10%	57.3%	46.1%	64.3%	65.1%	44.1%	50.2%	55.8%	23.2%
CC(=O)N1N=C(c2ccc(-n3ccc(C(F)(F)F)n3)c(F)c2)CC1c1ccc[nH]1 (stereo not given)	100%	106%	110%	112%	103%	130%	77.2%	104%	102%	122%	109%	91.9%	102%	105%	116%	104%	98.8%	102%	96.4%	102%
CCOC(=O)Oc1c(OC)cc(C(=O)c2ccc(OC)c(O)c2OC)cc1OC	37.8%	54.9%	46.1%	24%	8.66% (active)	48.3%	24%	25.7%	21.2%	89.6%	13.8%	10.8%	49.1%	30.8%	-10.1% (active)	48.7%	22.6%	-15.7% (active)	47.3%	-9.21% (active)
CCOC(=O)C1=C(C)NC(SCc2cc(=O)oc3ccc(F)cc23)=N[C@@H]1c1cccc2ccccc12	94.3%	103%	102%	90.8%	105%	86.7%	84.8%	98.9%	93.4%	108%	98.5%	79.7%	112%	77.7%	117%	94.3%	97.9%	114%	109%	102%
CCCCCN1C=C/C(=C\C(=O)N2CCCc3ccccc32)c2ccccc21	57.5%	79.3%	102%	107%	91.9%	73.5%	68.5%	89.4%	95.6%	96.8%	94.1%	54.1%	86%	97%	99.5%	87.2%	85.7%	97.2%	89.8%	100%
O=C(Nc1cccc(C(=O)N2CCc3ccc(Cl)cc32)c1)c1ccco1	62.4%	60.2%	65.2%	42.4%	15.8%	74.1%	17.8%	38.3%	40.5%	27.5%	67.8%	13.9%	40.9%	44.9%	39.9%	55.9%	30.8%	26.8%	52.2%	18.2%
